Inconclusive results are not listed. Activity calls are given as the source filed them. The calls were made as follows, unless noted: active = hit-call score of the fitted dose curve at least 0.9, where 1 is the maximum; inactive = score below 0.9.
How the values were obtained:
[1] = ACEA_ER_80hr: ACEA Biosciences xCELLigence Real-Time Cell Analysis on Estrogen Receptor Agonism for Proliferation (AID 2282667; active = hit-call score of the fitted dose curve at least 0.9, where 1 is the maximum); conditions: T47D proliferation, impedance (xCELLigence), 80 h
Method in brief: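 Real-time impedance growth kinetics of human T-47D breast cells read 80 h after dosing, gain-of-signal fitted relative to DMSO. Compounds: 1:4 serial series, top final concentration 100 uM, n = 2.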

[2] = APR_HepG2_CellCycleArrest_24hr: Apredica 24-hour HepG2 Assay for Cell Cycle Arrest (AID 2282905); conditions: imaging, actives raise or lower the signal;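 also: cell cycle arrest scored as ratio of 2N to 4N nuclear DNA content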
Method in brief: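 HepG2 cells were exposed to compounds at 0.39–200 uM (ten concentrations, duplicate) in 0.5% v/v DMSO for 24 hr. After formaldehyde fixation and Triton permeabilization, Hoechst 33342-stained nuclei were imaged at 20x; DNA content was quantified, with bidirectional fitting against DMSO.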

[3] = APR_HepG2_NuclearSize_24hr: Apredica 24-hour HepG2 Assay for Nuclear Size (AID 2282907); conditions: high-content imaging, actives raise or lower the signal
Method in brief: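 HepG2 human liver cells were exposed for 24 hr to compounds at 0.39–200 uM (ten concentrations, duplicate) in 0.5% v/v DMSO. They were then formaldehyde-fixed, Triton-permeabilized and Hoechst 33342-stained, and nuclear diameter was imaged at 20x. Bidirectional fits were made against DMSO.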

[4] = APR_HepG2_CellLoss_24hr: Apredica 24-hour HepG2 Assay for Cell Loss (AID 2282908); conditions: high-content imaging
Method in brief: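 Compounds were tested at 0.39–200 uM in duplicate with 0.5% v/v DMSO final. Cells were then fixed in 3.7% formaldehyde, Hoechst 33342 nuclei were imaged at 20x by HCS, and cell number was fitted bidirectionally against DMSO.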

[5] = APR_HepG2_MicrotubuleCSK_24hr: Apredica 24-hour HepG2 Assay for Microtubule CSK Stabilty (AID 2282909); conditions: HepG2 microtubule cytoskeleton imaging, actives raise or lower the signal
Method in brief: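 HepG2 cells exposed 24 h to compounds at 0.39–200 uM (duplicate, 0.5% v/v DMSO final), then fixed, permeabilized and immunostained for alpha-tubulin with Hoechst 33342. Cytoskeleton imaged at 20x; bidirectional fit versus DMSO baseline.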

[6] = APR_HepG2_MitoticArrest_24hr: Apredica 24-hour HepG2 Assay for Mitotic Arrest (AID 2282910); conditions: high-content imaging, actives raise or lower the signal
Method in brief: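 Compounds are dosed onto HepG2 cells across ten concentrations up to 200 uM for 24 hr. Cells are then fixed in 3.7% formaldehyde, permeabilised, and labelled for phospho-histone H3 and nuclei; images are scored by cell cycle analysis and fitted bidirectionally relative to DMSO.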

[7] = APR_HepG2_MitoMembPot_24hr: Apredica 24-hour HepG2 Assay for Mitochondrial Membrane Potential (AID 2282911); conditions: imaging, actives raise or lower the signal
Method in brief: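 Mitochondrial membrane potential imaged via MitoTracker Red CMXRos (250 nM, 30 min pre-fixation) in fixed HepG2 cells with Hoechst nuclear identification. Ten concentrations 0.39–200 uM, 24 h treatment, 0.5% DMSO; CCCP as positive control.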

[8] = APR_HepG2_MitoMass_24hr: Apredica 24-hour HepG2 Assay for Mitochondrial Mass (AID 2282912); conditions: high-content imaging, actives raise or lower the signal
Method in brief: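 Human HepG2 liver cells were exposed for 24 hr to compounds at 0.39–200 uM (duplicates, 0.5% v/v DMSO final). They were stained live with 250 nM MitoTracker Red CMXRos for 30 min, fixed in 3.7% formaldehyde, and imaged by HCS fluorescence; signals were fitted bidirectionally against DMSO.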

[9] = APR_HepG2_p53Act_24hr: Apredica 24-hour HepG2 Assay for p53 Activation (AID 2282913); conditions: high-content imaging, actives raise or lower the signal;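 also: p53 protein immunofluorescence averaged per cell in HepG2 with Hoechst nuclei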
Method in brief: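 Fluorescence imaging of formaldehyde-fixed HepG2 cells labelled for p53 and with Hoechst, 24 h after dosing (0.39–200 uM, duplicate wells, 0.5% v/v DMSO). Signal fitted in both directions relative to DMSO.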

[10] = APR_HepG2_CellCycleArrest_72hr: Apredica 72-hour HepG2 Assay for Cell Cycle Arrest (AID 2282914); conditions: high-content imaging, actives raise or lower the signal
Method in brief: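 Read-out: nuclear DNA content from Hoechst 33342 high-content imaging (20x, six fields/well) after 3.7% formaldehyde fixation, fitted bidirectionally against DMSO. Treatment was 72 h in HepG2, ten concentrations 0.39–200 uM, duplicate, 0.5% DMSO.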

[11] = APR_HepG2_CellLoss_72hr: Apredica 72-hour HepG2 Assay for Cell Loss (AID 2282915); conditions: high-content imaging
Method in brief: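 Cell number comes from Hoechst 33342-labelled nuclei, imaged at 20x after 3.7% formaldehyde fixation. Dosing was 0.39–200 uM, ten concentrations in duplicate, 0.5% DMSO final, for 72 h. Bidirectional fit relative to DMSO baseline.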

[12] = APR_HepG2_P-H2AX_72hr: Apredica 72-hour HepG2 Assay for H2AX Phosphorylation (AID 2282916); conditions: imaging, actives raise or lower the signal;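 also: phospho-histone H2A.x immunostain intensity per cell marking DNA damage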
Method in brief: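 HepG2 human liver cells were exposed for 72 hr to compounds at 0.39–200 uM (10 concentrations, duplicate per plate) in 0.5% v/v DMSO. Fixed, permeabilized cells were immunolabeled for phospho-histone H2A.x with Hoechst 33342 and imaged by HCS fluorescence; bidirectional fit versus DMSO.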

[13] = APR_HepG2_MitoMembPot_72hr: Apredica 72-hour HepG2 Assay for Mitochondrial Membrane Potential (AID 2282917); conditions: imaging, actives raise or lower the signal
Method in brief: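 Membrane potential read by MitoTracker Red CMXRos (250 nM, 30 min, pre-fixation) fluorescence imaging of HepG2 after 72 hr exposure. Ten concentrations, 0.39–200 uM, duplicate wells, 0.5% DMSO; fitted in both directions against DMSO baseline.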

[14] = APR_HepG2_MitoticArrest_72hr: Apredica 72-hour HepG2 Assay for Mitotic Arrest (AID 2282918); conditions: high-content imaging, actives raise or lower the signal
Method in brief: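 High-content imaging of fixed human HepG2 cells after 72 h compound exposure (0.39–200 uM, duplicates, 0.5% DMSO); mitotic arrest scored from phospho-histone H3 and nuclear Hoechst staining relative to DMSO.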

[15] = APR_HepG2_MicrotubuleCSK_72hr: Apredica 72-hour HepG2 Assay for Microtubule CSK Stabilty (AID 2282919); conditions: HepG2 microtubule cytoskeleton, high-content imaging, actives raise or lower the signal
Method in brief: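 Read-out is tubulin fluorescence intensity from high-content imaging of HepG2 cells, with nuclei identified by Hoechst 33342. Treatment lasts 72 h at 0.39–200 uM, and curves are fitted bidirectionally against the DMSO negative control.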

[16] = APR_HepG2_P-H2AX_24hr: Apredica 24-hour HepG2 Assay for H2AX Phosphorylation (AID 2282920); conditions: high-content imaging, actives raise or lower the signal
Method in brief: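 High-content imaging of phospho-histone H2A.x immunofluorescence, nuclei counterstained with Hoechst 33342, in fixed HepG2 cells. Compounds ran 0.39–200 uM in duplicate for 24 h, final DMSO 0.5%. Signal change fitted both directions against DMSO.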

[17] = APR_HepG2_StressKinase_72hr: Apredica 72-hour HepG2 Assay for Stress Kinase (AID 2282921); conditions: HepG2 stress kinase (phospho-c-Jun) imaging, actives raise or lower the signal
Method in brief: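 Cells were exposed for 72 h to ten concentrations (0.39–200 uM, duplicate) at 0.5% v/v DMSO final, then fixed with 3.7% formaldehyde, permeabilized and immunostained for phospho-c-Jun (Cy3 secondary) with Hoechst nuclear counterstain.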

[18] = APR_HepG2_StressKinase_24hr: Apredica 24-hour HepG2 Assay for Stress Kinase (AID 2282922); conditions: HepG2 stress kinase (phospho-c-Jun) imaging, actives raise or lower the signal
Method in brief: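 HepG2, 24 hr dosing, 0.39–200 uM in duplicate, 0.5% DMSO; formaldehyde fix (3.7%), 0.5% Triton X-100; anti-phospho-c-Jun + Cy3 secondary, Hoechst counterstain; ArrayScan imaging; bidirectional curve fit vs DMSO baseline.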

[19] = APR_HepG2_p53Act_72hr: Apredica 72-hour HepG2 Assay for p53 Activation (AID 2282923); conditions: high-content imaging, actives raise or lower the signal;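 also: average cellular p53 protein immunofluorescence intensity in HepG2 cells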
Method in brief: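 Cells were dosed for 72 hr with compounds at 0.39–200 uM in duplicate (final DMSO 0.5% v/v), then fixed in 3.7% formaldehyde, permeabilized with Triton X-100 and immunostained for p53 (Cy5) with Hoechst 33342 nuclear counterstain.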

[20] = APR_HepG2_MitoMass_72hr: Apredica 72-hour HepG2 Assay for Mitochondrial Mass (AID 2282924); conditions: high-content imaging, actives raise or lower the signal;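 also: MitoTracker Red CMXRos stain intensity per cell imaged as mitochondrial mass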
Method in brief: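 HepG2, 72 hr cmpd, 10 conc 0.39–200 uM in dup, DMSO 0.5% v/v. MitoTracker Red CMXRos 250 nM 30 min pre-fix; formaldehyde 3.7% fix 30 min RT. HCS imaging, gain/loss fit vs DMSO.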

Measured: AC50

CC(CCO)CC(C)(C)C (stereo not given)
inactive: [1]

CCCCCCCCCOS(=O)(=O)O
inactive: [1]

O=S(=O)(O)c1cc(O)c(O)c(S(=O)(=O)O)c1
inactive: [1]

CCCCCCCCCCCCCCCCCC(=O)OCCCCCCCCCCCCCC(C)C
inactive: [1]

O=C(c1ccc(OCCN2CCCCC2)cc1)c1c(-c2ccc(O)cc2)sc2cc(O)ccc12
not listed: [1]
inactive: all other assays above

CCCCCC1C(=O)CCC1CC(=O)OC (stereo not given)
active: [1] 50 µM

C=CC(=O)OCC(CO)(COC(=O)C=C)COC(=O)C=C
inactive: [1]

Reference: PubChem BioAssay (EPA / NIEHS)
